± gives the standard deviation of the averaged measurements.

This test concerns MDAMB468. As to the kind of experiment: cell proliferation (confluence) relative to DMSO control; higher = less growth inhibition. The settings on record: 5 uM; 6 d. Here is the method:
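Epigenetic chemical probe screen: 15 TNBC cell lines, 500 cells per well in 384-well plates, treated with 5 uM of each of 36 SGC probes for 6 d. Confluency was imaged by IncuCyte ZOOM and normalised to DMSO control wells. Four replicate wells per compound.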
`c1ccc([C@@H]2C[C@H]2NC2CCNCC2)cc1` had a cell proliferation of 79 ± 12%.

Regarding `COc1cc(C(=O)N2CC[C@@H](O)[C@@H](N)C2)cc2nc(-c3cc4ccccc4n3CC3CC3)n(C)c12`, the cell proliferation worked out at 45.6 ± 5%.

In turn, `O=C(O)CNC(=O)c1c(O)c2ccccc2n(Cc2ccccc2)c1=O` yielded a cell proliferation of 77.3 ± 4.1%.
